Shown are actives, neighbours in structure and some others; about 10% of the full set was active somewhere.
Luciferase inh: Photinus pyralis luciferase inhibition; AID 1347043; purified P. pyralis luciferase, luminescence, biochemical; Potency, µM (highest dose often 115 µM), actives largely listed as inhibitors; hit rate 2.5% among 76,000; note: % is set by controls: 0 for no effect and ±100 for the full control effect; nearly all actives have a fitted effect of over 65% in size
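Purified P. pyralis luciferase (10nM final) in 50mM Tris acetate pH 7.5, 10mM Mg acetate, 0.01% Tween-20, 0.05% BSA with 10uM D-luciferin and 10uM ATP. Compounds titrated qHTS. Luminescence imaged on CCD.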
HEK cytotox: kills HEK 293 cells | HEK 293 viability, ATP luminescence (CellTiter-Glo), 48-72 h | Potency, µM (highest dose often 115 µM), inactives show at the highest dose activity change, negative = cytotoxicity, most hits filed as inhibitors | hit rate 6.6% among 94,000 | AID 1345083; note: % is set by controls: 0 for no effect and ±100 for the full control effect; nearly all actives have a fitted effect of over 60% in size
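Luminescence from cellular ATP, measured with CellTiter-Glo, indicates HEK 293 viability. Cells plated at 250 cells/well are treated with compound for 48 or 72 hr at 37 degree Celsius before reagent addition.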
NIH3T3 tox: kills NIH 3T3 cells | NIH 3T3 viability, CellTiter-Glo ATP luminescence, 48-72 h | Potency, µM (top dose mostly 96.7 µM), without a hit: at the top dose activity change, negative = cytotoxicity, hits mostly inhibitors | hit rate 4.3% among 94,000 | AID 1345082; note: % is set by controls: 0 for no effect and ±100 for the full control effect; nearly all actives have a fitted effect of over 55% in size
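Cytotoxicity was measured by CellTiter-Glo ATP luminescence after 48 or 72 h compound exposure at 37 °C. Mouse NIH 3T3 fibroblasts were seeded at 400 cells/well and dosed by 23 nL pin transfer.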
NPR1 antag: human Npr1 receptor antagonism; P16066; HEK293 hNpr1 GloSensor cGMP, ANP-stimulated luminescence; Potency, µM (titrated, usually from 46.3 µM), for the others: top-dose activity change, negative = inhibition, usual class: inhibitors; hit rate 1.6% among 76,000; AID 1347048; calls by dose curve; note: % is set by controls: 0 for no effect and ±100 for the full control effect; nearly all actives have a fitted effect of over 60% in size
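HEK293 cells stably expressing human Npr1 and cGMP GloSensor pGS-40F, loaded 2 h with 2% GloSensor reagent, given compound 30 min at room temperature. Luminescence read before and 20 min after 0.1 nM hNppA.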
GPT2 inhibitor: inhibitors of human GPT2 alanine aminotransferase. Q8TD30. Recombinant GPT2, coupled pyruvate oxidase/HRP Amplex Red fluorescence. Potency, µM (top dose mostly 57.7 µM), without a hit: top-dose activity change, negative = inhibition, hits mostly inhibitors. hit rate 0.25% among 100,000. AID 1671188; note: % is set by controls: 0 for no effect and ±100 for the full control effect; nearly all actives have a fitted effect of over 60% in size
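Inhibition is scored from Amplex Red fluorescence generated when pyruvate oxidase and HRP act on pyruvate released by GPT2. Reactions contain 10ng/uL enzyme, 250uM a-KG and 2mM L-alanine and run 30 min at room temperature.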
NPR1 antag cnf: hNpr1 antagonism, confirmation assay. HEK293 hNpr1 cGMP GloSensor luminescence, ANP-stimulated. shares compounds with NPR1 antag. Potency, µM (top dose mostly 57.6 µM), inactives show top-dose activity change, negative = inhibition, hits mostly inhibitors. hit rate 76% among 1,400; calls by dose curve; note: nearly all actives have a fitted effect of over 70% in size
NPR2 antag: selectivity test of Npr1 antagonists against human Npr2; shares compounds with NPR1 antag; HEK293 hNpr2 GloSensor cGMP luminescence, CNP-stimulated; Potency, µM (doses to about 57.6 µM), without a hit: top-dose activity change, negative = inhibition, actives largely listed as inhibitors; hit rate 67% among 1,400; AID 1347046; calls by dose curve; note: nearly all actives have a fitted effect of over 70% in size
FLuc inh counter: inhibits firefly luciferase, false Npr1 antagonist flag; shares compounds with NPR1 antag; purified FLuc enzyme, luminescence, Km substrate; Potency, µM (highest dose often 57.6 µM), for the others: at the top dose activity change, negative = inhibition, most hits filed as inhibitors; hit rate 0.7% among 1,400; AID 1347047; note: 0% is about no effect
GloSensor ctrl: reduces cGMP signal in GloSensor control cells | hit rate 69% among 1,400 | HEK293 GloSensor cGMP, SNP-stimulated, luminescence | Potency, µM (series often up to 57.6 µM), inactives show at the top dose activity change, negative = inhibition, most hits filed as inhibitors | AID 1347051 | shares compounds with NPR1 antag; calls by dose curve; note: % is set by controls: 0 for no effect and ±100 for the full control effect; nearly all actives have a fitted effect of over 70% in size
* hit, by the source's call; i = inactive; ? = inconclusive; . = not tested or not shown; [ ] = dose if it differs, or a comment. Unless noted, calls come from the whole dose curve; as a rule, active = well fitted curve in the direction sought with a large enough effect; inconclusive = small, poorly fitted or top-dose-only effect, or another doubt; inactive = no such curve, though single readings can be large; an effect the other way counts as inactive or inconclusive. Potency is the fitted concentration of half-maximal effect.

SMILES	Luciferase inh	HEK cytotox	NIH3T3 tox	NPR1 antag	GPT2 inhibitor	NPR1 antag cnf	NPR2 antag	FLuc inh counter	GloSensor ctrl
CCCCCC(=O)Nc1nc2c(s1)C[C@@H]1[C@](C)(CO)[C@H](O)CC[C@@]1(C)[C@@H]2CC(=O)NC1CCCC1	i	-18%	?	-3%	-13%	.	.	.	.
O=C(c1ccc(F)cc1)N1CC(Oc2cccc(-c3nc(-c4ccccc4)no3)c2)C1	?	?	?	6%	-6%	.	.	.	.
COc1cccc(C(=O)NC2CCN(c3ccc4nnc(C5CC5)n4n3)C2)c1 (centres undefined)	.	?	-23%	.	.	.	.	.	.
Cc1cc(=O)n(CC(=O)Nc2ccc(Br)cc2F)c(N(C)Cc2ccccc2)n1	i	?	?	?	i	22µM*	19µM*	0%	19µM*
Cc1ccc(NC(=O)C2CCN(c3cc(C(F)(F)F)ncn3)CC2)cc1F	i	?	?	5µM*	i	6.9µM*	11µM*	5%	6.1µM*
CN1C(=O)CO[C@H](c2ccc(NC(=O)c3cccc(C#N)c3)cc2)[C@H]1CO	i	-10%[172 µM]	-6%[174 µM]	5%[70.6 µM]	i	.	.	.	.
O=C([C@H]1C[C@H](Oc2ccccc2)CN1C(=O)c1ccc(F)cc1)N1CCOCC1	i	-22%	-10%	-12%	i	.	.	.	.
CC(=O)Nc1ccccc1-c1nccc2c(=O)cc(N(C)c3ccccc3)oc12	i	-25%[172 µM]	?	-6%[70.6 µM]	-8%[88.5 µM]	.	.	.	.
O=C1c2c(nc(COc3ccc4c(c3)OCO4)n2Cc2ccccc2)NCCN1Cc1ccccc1F	i	35µM*	?	?	-10%	24µM*	?	4%	?
CCOc1ccc(C(O)Cn2ccn3nc(-c4ccccc4C)cc3c2=O)cc1 (centres undefined)	i	35µM*	?	13µM*	i	17µM*	?	0%	11µM*
O=C(CCC1CCCC1)N1CCC2(CC1)CC(N(Cc1ccc(F)cc1)C1CC1)CCO2 (centres undefined)	i	?	?	3%	i	.	.	.	.
O=C(Nc1cccc(Br)c1)C1CCN(c2cc(C(F)(F)F)ncn2)CC1	i	45µM*	?	11µM*	i	22µM*	22µM*	-1%	24µM*
CC(=O)Nc1ccc(S(=O)(=O)N[C@H]2CO[C@H]3[C@@H]2OC[C@H]3OC(=O)Nc2ccc(Oc3ccccc3)cc2)cc1	i	?	?	11µM*	?	12µM*	17µM*	?	12µM*
COc1ccccc1Cn1c(=O)c(C(=O)NCCCc2ccccc2)nc2cccnc21	.	?	?	.	3%	.	.	.	.
CC(C)c1ccc(CC(=O)N2CCCc3ncc(C(=O)N(C)c4ccccc4)cc32)cc1	i	?	?	?	-9%[88.5 µM]	35µM*	44µM*	0%[86.2 µM]	44µM*
